Source: PubChem BioAssay (National Center for Advancing Translational Sciences (NCATS))
This is a sample that favours compounds with a hit; in the whole collection about 19% have one here.
HT1080 IDH1KD tx: qHTS for induction of synthetic lethality in tumor cells producing 2HG: qHTS for the HT-1080-IDH1KD cell line; HT-1080 IDH1 knockdown viability, ATP luminescence, 48 h; 360,000 compounds, 2% hits; AID 686971, 2013; Potency, µM (series often up to 46.1 µM), without a hit: at the highest dose activity, negative = toxicity, actives largely listed as cytotoxic;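 further: 0% = DMSO wells and -100% = cell-free medium wells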
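IDH1KD HT-1080 cells, 750/well, RPMI + 5% FBS; compound pinned after 2 h settling; 48 h, 37 °C; CellTiter-Glo luminescence; % activity normalised to DMSO and no-cell wells; curves fitted, classed by r2 and efficacy.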
HT1080NT lethal: qHTS for induction of synthetic lethality in tumor cells producing 2HG: qHTS for the HT-1080-NT fibrosarcoma cell line. HT-1080-NT fibrosarcoma viability, CellTiter-Glo ATP luminescence, 48 h. Potency, µM (top dose mostly 46.1 µM), for the others: at the top dose activity, negative = less viability, hits mostly cytotoxic. 360,000 compounds, 1.6% hits. AID 686970, 2013;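 further: NT is the 2HG producing partner of a matched IDH1 knockdown line; 0% = DMSO-treated cells and -100% = media-only wells without cells; nearly all actives have a fitted effect of over 55% in size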
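Viability of the 2HG-overproducing fibrosarcoma line after 48 hours of compound exposure at 37 degrees C was determined by luminescence with CellTiter-Glo, and concentration-effect curves were then fitted and categorized.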
KB-3-1 tox: qHTS assay for MDR1-selective chemotherapeutics: Primary screen using the parental adenocarcinoma cell KB-3-1; KB-3-1 viability, CellTiter-Glo ATP luminescence, 72 h; Potency, µM (highest dose often 46.1 µM), usual class: cytotoxic; 400,000 compounds, 1.4% hits; further: nearly all actives have a fitted effect of over 60% in size
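KB-3-1 cells, DMEM (no phenol red) + 10% FBS; compound by pin transfer, 72 h, 37 °C. Readout: CellTiter-Glo luminescence after 10 min. Data normalized, curve-fitted.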
KB-V1 cytotox: qHTS assay for MDR1-selective chemotherapeutics: Primary screen using the drug-selected MDR subline cells KB-V1. 400,000 compounds, 3.4% hits. Potency, µM (top dose mostly 46.1 µM), actives largely listed as cytotoxic. KB-V1 MDR cells viability, CellTiter-Glo, 72 h; further: nearly all actives have a fitted effect of over 60% in size
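qHTS viability screen in drug-selected KB-V1 MDR cells: 72 h compound treatment at 37 degrees C, ATP luminescence end point.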
DT40 TDP1 CPT: qHTS for Inhibitors of human tyrosyl-DNA phosphodiesterase 1 (TDP1): qHTS in cells in presence of CPT. chicken DT40 Tdp1-/-;hTDP1 cells + 20 nM CPT, ATP luminescence, 48 h. Potency, µM (doses to about 46.2 µM), for the others: at the highest dose activity change, negative = growth inhibition, hits mostly inhibitors. 420,000 compounds, 12% hits. AID 686979, 2013; further: nearly all actives have a fitted effect of over 55% in size
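Chicken DT40 Tdp1-/- cells complemented with human TDP1, 400 cells/well, exposed to compounds plus 20 nM camptothecin for at least 48 h at 37 C; viability read as ATP content by CellTiter-Glo luminescence.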
TDP1 cell noCPT: qHTS for Inhibitors of human tyrosyl-DNA phosphodiesterase 1 (TDP1): qHTS in cells in absence of CPT; 420,000 compounds, 15% hits; Potency, µM (doses to about 46.2 µM), for inactives: top-dose activity change, negative = growth inhibition, usual class: inhibitors; AID 686978, 2013; DT40 Tdp1-/- hTDP1 cells, no CPT, ATP luminescence, 48 h; further: nearly all actives have a fitted effect of over 55% in size
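Growth kinetics read by CellTiter-Glo luminescence after ≥48 hr at 37 °C. Cells: DT40 Tdp1-/- stably carrying human TDP1, 400 per well, compound exposure in the absence of CPT (DMSO vehicle).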
Active calls of the source: *; i = inactive; ? = inconclusive; . = not tested or not shown; ! = not active in a repeat; [ ] = dose if it differs, or a comment. The call rests on the fitted dose curve; in most records, active means well fitted curve in the direction sought with a large enough effect; inconclusive means small, poorly fitted or top-dose-only effect, or another doubt; inactive means no such curve, though single readings can be large; an effect the other way counts as inactive or inconclusive. Unless noted, on the % scale 0 is the no-effect control and ±100 the full control effect; potency means the concentration at half of the fitted maximal effect.

SMILES | HT1080 IDH1KD tx | HT1080NT lethal | KB-3-1 tox | KB-V1 cytotox | DT40 TDP1 CPT | TDP1 cell noCPT
O=C(Nc1nnc(SCc2ccc(F)cc2)s1)C1CC(=O)N(Cc2ccccc2)C1 (centres undefined) | 22% | 4% | i | 21µM* | -17% | ?
COc1ccc(N2C(=O)N(Cc3ccc(C)cc3)c3ccccc3S2(=O)=O)cc1 | 2% | -2% | i | i | ? | ?
Cc1cccnc1NC(=O)CSc1nnc(CNC(=O)c2cccc([N+](=O)[O-])c2)n1C | 10% | 8% | . | . | 1% | -14%
COc1ccc(CCNC(=O)c2cc(=O)c3cc(C)c(C)cc3o2)cc1OC | . | . | ? | ? | -30% | 7.3µM*
Cc1oc(-c2cc(F)ccc2F)nc1CN1CCN(c2ncnc3ccccc23)CC1 | -6% | -16% | i | ? | 12µM* | 21µM*
NC(=NCc1ccco1)NC(=O)c1ccc(Cl)cc1 | -16% | 6% | i | i | -5% | -17%
O=C(NCCN1C(=O)S/C(=C\c2ccc(F)cc2)C1=O)c1cccc(S(=O)(=O)N2CCOCC2)c1 | -28% | -20% | i | ? | 23µM* | 16µM*
COc1ccc(NC(=O)c2ccco2)c2ccccc12 | -2% | -2% | i | i | -23% | -1%
CCC(C)c1ccccc1NC(=O)Cc1coc2cc3c(cc12)CCC3 (centres undefined) | -4% | 1% | i | i | ? | 18µM*
Cc1ccc(-n2c(SCC(=O)Nc3ccc4c(c3)OCO4)nc3c([nH]c4ccccc43)c2=O)cc1 | . | . | . | . | -1% | ?
CCCCCOC(=O)c1[nH]c2c(c1C)C(=O)C(C(=O)OC)C(C)C2 (centres undefined) | -15% | -19% | ? | 18µM* | 9.2µM* | 18µM*
CCC(=O)Nc1nnc(SCC(=O)Nc2ccc(F)cc2)s1 | -27% | -14% | i | i | ? | ?
Cc1cccc(CC(=O)NC2CC(=O)N(c3cccc(F)c3)C2)c1 (centres undefined) | . | . | . | . | 1% | -28%
Cc1ccc(S(=O)(=O)N2CCCN(S(=O)(=O)c3ccc(C)c(C)c3)CC2)cc1C | 9% | 9% | i | 4.1µM* | 23µM* | 18µM*
COc1cccc(N2CCN(CC(=O)Nc3nnc(-c4ccccc4)s3)CC2)c1 | ? | -19% | i | i | 23µM* | 21µM*
Cc1ccc(C)c(S(=O)(=O)N2CCCCC2CCNC(=O)C(=O)NC2CCCC2)c1 (centres undefined) | -22% | -1% | i | ? | ? | 16µM*
O=C(Nc1nnc([C@H]2C[C@H](O)[C@@H](CO)O2)s1)c1cccc(C(F)(F)F)c1 | 4% | 10% | i | i | 15% | -3%
O=C(Nc1ccc(Nc2ccccc2)cc1)C1CC1 | -10% | 6% | i | i | 7.3µM* | 6.5µM*
C[N+]1(C)CCc2cc3c(cc2[C@@H]1[C@@H]1C(=O)Oc2c1ccc1c2OCO1)OCO3 | . | . | . | . | 2% | -13%
COC(=O)c1ccc(N(C(=O)c2ccco2)C(C(=O)NC2CCCC2)c2ccco2)cc1 (centres undefined) | 1% | 2% | i | i | -25% | ?
CCOc1nc(-c2ccccc2)ccc1-c1noc(-c2cccnc2)n1 | 1% | -5% | i | i | -14% | 3.7µM*
NC(=O)CSc1nc2c(c(=O)n1-c1ccccc1)C1(CCCCC1)Cc1ccccc1-2 | 13µM* | ? | ? | ? | ? | ?
COC(=O)C1C2OC(C(Br)C2Br)C1C(=O)OC (centres undefined) | 1% | 11% | i | i | 11% | 5%
COc1ccc(S(=O)(=O)N2CCOC2CNC(=O)C(=O)NCCCN2CCCC2=O)cc1OC (centres undefined) | -7% | -3% | i | ? | -1% | -8%
O[C@@H]1C[C@H](c2ccc(Cl)cc2)N(CC2CCCCC2)C[C@H]1n1cc(C2CC2)nn1 | 4% | 5% | i | i | ? | ?
SMILES | HT1080 IDH1KD tx | HT1080NT lethal | KB-3-1 tox | KB-V1 cytotox | DT40 TDP1 CPT | TDP1 cell noCPT
Cc1ccc(C(=O)NCC(=O)N2CCN(c3ccccc3O)CC2)s1 | 1% | -5% | i | i | -3% | 2.9µM*
CN1CCN(c2nc(-c3cccs3)cc(C(F)(F)F)n2)CC1 | 9% | 4% | i | 16µM* | ? | ?
COc1ccc(CCNS(=O)(=O)c2ccc3c(c2)c(=O)n(C)c(=O)n3C)cc1OC | . | . | i | i | 5% | -5%
CCc1ccc2nc(NC(=O)C3CCN(c4ncnc5sc(C)c(C)c45)CC3)sc2c1 | 6% | 0% | i | i | ? | ?
CC1CCCN(C(=O)C2CCCN(S(=O)(=O)c3cccc4nsnc34)C2)C1 (centres undefined) | 1%[9.24 µM] | -3% | i | i | ? | -28%
CCOC(=O)C1CCCN(S(=O)(=O)c2ccc3c(c2)CCCN3C(C)=O)C1 (centres undefined) | . | . | i | i | ? | 18µM*
COc1ccc(C(=O)Cn2c(C(=O)/C=C/c3ccccc3)nc3ccccc32)cc1 | ? | ? | ? | ? | 15µM* | 23µM*
Cc1ccc(Cl)cc1NC(=O)/C(C#N)=C/c1c(C)n(Cc2ccccc2)c2ccccc12 | . | . | i | i | ? | ?
O=C(Nc1cnccn1)c1ccc(Cl)cc1 | -11% | -21% | i | i | -5% | ?
COc1cc(/C=C(\C#N)c2ccccn2)ccc1OCc1ccc(Cl)cc1 | 2% | 9% | i | i | ? | 23µM*
CC1Cc2ccccc2N1C(=O)CSc1nnc(Cc2ccccc2)n1CCc1ccccc1 (centres undefined) | -27% | -13% | i | 3.3µM* | ? | 23µM*
CC1(C)CC2CC(C)(CN2S(=O)(=O)c2ccc(F)cc2F)C1 (centres undefined) | -1% | 2% | i | ? | ? | 5.8µM*
COc1ccc(-c2c3c(=O)n(C)c(=O)n(C)c3cn2-c2ccccc2)cc1 | -5% | -2% | i | i | 26µM* | 13µM*
